# Screening results from PubChem BioAssay.
# STAT3 inh-1 – reduces IL-6 driven STAT3 reporter signal. U3A cells, IL-6 STAT3-luciferase reporter, luminescence; host cell line lacks STAT1. inhibition, % at 5.5 µM. hit rate 0.89% among 190,000;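 active = inhibition above the mean inhibition across all screened compounds plus 3 SD, cut at about 44% in these data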;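 also: 0% = DMSO only wells and 100% = 100 µM nifuroxazide control wells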
# STAT1 inh – reduces IFN-gamma driven STAT1 reporter signal | NIH 3T3 STAT1-luciferase reporter, luminescence | inhibition, % at 5.5 µM | hit rate 0.35% among 200,000 | AID 920;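 active = inhibition above a set limit, the mean inhibition across all tested compounds plus 3 SD, cut at about 34% in these data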;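 also: 0% = IFN-gamma with DMSO and 100% = IFN-gamma with 300 µM nifuroxazide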
# HSF1 inhib – HSF1 inhibition; NIH3T3-HGL HSE-luciferase, MG132-induced, luminescence 8 h; active compounds read low; hit rate 0.77% among 300,000; activity change, negative = inhibition, % at 7.5 µM (by protocol);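 active = more than half of replicate wells show activity change below -50%, luminescence cut by over half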;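 also: luciferase reports HSF-1 transcriptional activity via heat shock element; 0% = median of DMSO wells and -100% = zero luminescence signal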
# HSP90 refold inh – blocks HSP90-mediated luciferase refolding in reticulocyte lysate; hit rate 0.91% among 290,000; inhibition, % at 5.6 µM; Rabbit reticulocyte lysate, luciferase refolding luminescence, 3 h;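 active = inhibition above the screen-wide mean plus 3 SD, computed separately per campaign, cut at about 16% in these data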;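 also: 0% = DMSO wells and 100% = 60 µM geldanamycin wells; inhibitors lower the luminescence because luciferase stays unfolded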
# TRAIL sens C8 – caspase-8 TRAIL sensitization; hit rate 1% among 360,000; inhibition (viability loss, TRAIL sensitization), % at 10 µM; NB7+C8 cells + TRAIL, ATPlite viability luminescence; AID 624354;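 active = compounds causing at least 50% loss of cell viability in the single-dose screen, relative to plate controls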
# PPC-1+TRAIL kill – compounds killing PPC-1 cancer cells with TRAIL present (potentiator screen, no TRAIL-free arm). PPC-1 cells + TRAIL, ATPLite viability luminescence. cell killing (% activity), % at 4 µM or 5 µM. hit rate 0.41% among 220,000. AID 1443;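 active = cell killing above 50% in the first pass at 4 µM, then a duplicate retest at 5 µM averaging 50% or more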;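 also: plate controls were cells with TRAIL plus DMSO for no effect and medium-only wells lacking cells for full effect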
# STAT3 inh-2 – STAT3 inhibition, confirmation assay; U3A cells, IL-6 STAT3 luciferase reporter, luminescence; cell line lacks STAT1; shares compounds with STAT3 inh-1; hit rate 45% among 1,200; inhibition, % at 5.7 µM;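 active = inhibition above the hit cutoff computed for the primary STAT3 screen, cut at about 44% in these data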;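 also: 0% = IL-6 plus DMSO and 100% = IL-6 plus nifuroxazide control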
# NFkB inh STAT3ct – counter-screen for STAT3 inhibitors: NF-kappaB inhibition; AID 1308; HEK293T NF-kB luciferase reporter, TNF-alpha induced; inhibition, % at 5.7 µM; hit rate 36% among 1,200; shares compounds with STAT3 inh-1;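 active = inhibition above the mean of solvent-only control wells plus 3 SD, cutoff set per campaign, cut at about 13% in these data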;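 also: 0% = TNF-alpha with DMSO and 100% = TNF-alpha with MG high control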
# STAT1 inh 2 – inhibits STAT1, counter-screen to STAT3 inhibitors. shares compounds with STAT3 inh-1. NIH 3T3 STAT1-luciferase reporter, IFN-gamma induced, luminescence. inhibition, % at 5.7 µM. hit rate 27% among 1,200;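 active = inhibition above the mean plus 3 SD of solvent-only control wells, limit set per screening run, cut at about 16% in these data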;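 also: 0% = DMSO with IFN-gamma and 100% = nifuroxazide control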
# * hit, by the source's call; x = not tested or not shown. An excerpt weighted towards active compounds, which were near 2.4% of everything screened.
SMILES,STAT3 inh-1,STAT1 inh,HSF1 inhib,HSP90 refold inh,TRAIL sens C8,PPC-1+TRAIL kill,STAT3 inh-2,NFkB inh STAT3ct,STAT1 inh 2
O=S(=O)(c1ccccc1)c1nnn2c1nc(NC1CCN(Cc3ccccc3)CC1)c1cc(Cl)ccc12,x,x,16,4,40,x,x,x,x
C/C(=N\NC(=O)c1cc(C)[nH]n1)c1cccs1,33,-8,-4,0,18,7,x,x,x
O=C(Nc1ccccc1)c1cc(C2CCCCN2S(=O)(=O)Cc2cccc(C(F)(F)F)c2)on1 (stereo not given),x,x,x,x,14,x,x,x,x
COc1ccc(NC(=O)c2cc(C3CCCCN3S(=O)(=O)c3c(C)noc3C)on2)c(C)c1 (stereo not given),x,x,x,x,-10,x,x,x,x
CN=c1scc(C)n1/N=C/c1ccc2c(c1)OCO2,49*,-22,-4,11,61*,34,14,-22,-130
O=[N+]([O-])c1ccc(-c2cn3ccccc3n2)cc1,x,x,-2,x,28,x,x,x,x
CCc1nnc(NC(=O)c2ccc(OC)cc2)s1,57*,10,5,15,8,31,32,-16,-56
CCOC1=C2CN(S(=O)(=O)c3ccc(C)cc3)C(c3ccccc3)CC2N(S(=O)(=O)c2ccc(C)cc2)C(c2ccc(Br)cc2)C1 (stereo not given),x,x,x,x,10,x,x,x,x
O=C1C(C=Nc2ccc(F)cc2)=C(O)c2ccccc21,51*,-51,33,1,57*,22,-31,-57,-213
CC(C)COc1ccc(-c2nnc(-c3ccco3)o2)cc1,63*,-19,-18,8,30,16,42,-3,-52
Cn1cccc1/C=N/N1CCN(Cc2ccccc2Cl)CC1,x,x,-4,2,-7,3,x,x,x
CCN(CC)C(=O)c1cccc(-c2csc(C(O)c3cccc(OC)c3)n2)c1 (stereo not given),x,x,x,x,8,x,x,x,x
COc1ccc(-n2c(-c3ccc(Cl)cc3)c[n+]3c2CCc2ccccc2-3)cc1,63*,23,4,-2,39,-3,50*,0,20*
Nc1ccc(C=Cc2ccc(N)cc2)cc1,x,x,x,x,4,x,x,x,x
Cc1ccc(S(=O)(=O)NC(=O)NC2=NC(C)(C)N(c3ccc(Cl)c(Cl)c3)C(N)=N2)cc1,x,x,x,x,82*,x,x,x,x
COc1ccc(NC(=O)O/N=C/c2ccc(Br)cc2)cc1,x,x,-10,-1,7,x,x,x,x
O=C(Nc1ccc2c(c1)OCCO2)C1c2ccccc2OCC(=O)N1CC(F)(F)F (stereo not given),x,x,x,x,-24,x,x,x,x
Cc1ccc(SCc2cn3ccccc3n2)cc1,x,x,35,5,21,23,x,x,x
CN(C)/C=C(/C(=O)c1ccccc1Cl)S(=O)(=O)c1ccccc1,8,-7,8,2,-5,x,x,x,x
Cc1ccc(N2CN=c3s/c(=C\c4ccccn4)c(=O)n3C2)cc1,-2,-2,-52*,-3,-1,1,x,x,x
CC(NC(=O)CSc1nc2ccccc2n1C)c1ccccc1 (stereo not given),x,x,6,-5,-13,x,x,x,x
CCCn1c(CN(C)Cc2ccccc2)nc2c1c(=O)n(C)c(=O)n2C,46*,20,-4,-4,16,6,29,4,14
c1ccc(CCNc2ncnc3ccccc23)cc1,90*,-3,2,7,43,17,83*,23*,-23
COc1cccc(NC(=O)c2cccc(C(=O)Nc3cccc(OC)c3)c2)c1,x,x,8,-1,7,x,x,x,x
O=C(NCc1cccnc1)c1cc(C2CCCCN2S(=O)(=O)c2cccs2)on1 (stereo not given),x,x,x,x,-2,x,x,x,x
SMILES,STAT3 inh-1,STAT1 inh,HSF1 inhib,HSP90 refold inh,TRAIL sens C8,PPC-1+TRAIL kill,STAT3 inh-2,NFkB inh STAT3ct,STAT1 inh 2
Cc1cc(Nc2cccc([N+](=O)[O-])c2)n2c(nc3ccccc32)c1C#N,80*,8,26,2,-1,27,73*,46*,55*
Clc1ccc(/C=N/NC2=Nc3cccc4cccc2c34)cc1,-19,-39,10,0,17,20,x,x,x
CC1(C)CC(=O)C2=C(C1)NC(Nc1nc3ccccc3o1)=NC2c1ccccn1 (stereo not given),-11,-1,-5,-7,-39,1,x,x,x
CCOc1ncccc1C(=O)OCC(=O)Nc1ccc(-c2nc3ccc(C)cc3s2)cc1,72*,-19,-17,0,75*,38,46*,-20,-25
Cc1cc(-n2c(C)cc(C(=O)CSc3ncnc4ccccc34)c2C)no1,75*,18,6,0,27,-4,75*,25*,23*
COc1cc(C)ccc1S(=O)(=O)NC(=O)C1(C)CCN1C(=O)COc1ccc(Cl)cc1 (stereo not given),x,x,x,x,-2,x,x,x,x
O=C(NC1c2ccccc2-c2ccccc21)N1CCCCC1,52*,-2,8,1,0,-4,35,17*,3
C/C(=N\NC(=O)c1ccc(F)cc1)c1ccccn1,x,x,7,9,55*,x,x,x,x
O=c1[nH]c(N2CCOCC2)nc2c1CCCC2,97*,7,-2,7,15,28,2,-7,-6
CCc1c(C)nc2ncnn2c1NCCc1ccc(Cl)cc1,54*,23,0,1,14,0,59*,16*,25*
COc1ccc2cc3cc(C(=O)Nc4cc(OC)c(OC)c(OC)c4)oc3nc2c1,46*,0,-26,-2,21,23,33,8,-17
O=C(COC(=O)c1cccs1)c1ccc2c(c1)OCCO2,54*,17,-52*,7,43,42,19,-6,-40
CCC/C=C/c1ccc(CN2C(C(C)C)C(=O)N(Cc3cn(CCC4OCCO4)nn3)CCS2(=O)=O)cc1 (stereo not given),x,x,x,x,3,x,x,x,x
CC(=O)c1c(C)[nH]c(C(=O)CSc2nc3ccccc3n2C)c1C,50*,13,9,-1,15,-7,42,-1,8
Cn1c(NCCc2ccncc2)nc2cc(-c3ccccc3)sc2c1=O,x,x,x,x,16,x,x,x,x
COc1ccccc1NC(=O)Cc1nn(C)c(=O)c2ccccc12,54*,24,0,-3,12,7,54*,13*,18*
CSCCC(NC(C)=O)C(=O)Oc1ccc2c3c(c(=O)oc2c1)CCCC3 (stereo not given),25,7,x,0,17,8,x,x,x
